For five compounds, AC50 and outcome results are on record in PubChem BioAssay (EPA / NIEHS).

SMILES strings stand for the structures. A structure can be active in one record and inactive in another. Active and inactive are the calls of the source. The calls were made as follows: active = hit-call score of the fitted dose curve at least 0.9, where 1 is the maximum; inactive = score below 0.9.

Read-out in assay [1]: serum amyloid A (SAA), SAA1 (gene 6288)
Put plainly: BSK_CASM3C_SAA: BioMAP Diversity Plus: CASM3C Assay for serum amyloid A (SAA) Biomarker Activity (AID 2283049).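 Also: SAA protein level quantified by ELISA.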 The following applies: primary human coronary artery smooth muscle cells; actives raise or lower the signal.

A short description of assay [2]: BSK_CASM3C_SRB: Viability Assessment in the BioMAP Diversity Plus: CASM3C Assay (AID 2283050). The following applies: primary human coronary artery smooth muscle cells.
Read-out in assay [3]: Thrombomodulin, THBD (gene 7056)
Put plainly: BSK_CASM3C_Thrombomodulin: BioMAP Diversity Plus: CASM3C Assay for Thrombomodulin Biomarker Activity (AID 2283051).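 Also: thrombomodulin protein level measured by ELISA 24 h after dosing.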 The following applies: primary human coronary artery smooth muscle cells; actives raise or lower the signal.

Read-out in assay [4]: Tissue Factor, F3 (gene 2152)
Put plainly: BSK_CASM3C_TissueFactor: BioMAP Diversity Plus: CASM3C Assay for Tissue Factor Biomarker Activity (AID 2283052).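 Also: cell surface tissue factor protein level read by ELISA.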 The following applies: primary human coronary artery smooth muscle cells; actives raise or lower the signal.

Read-out in assay [5]: Interferon-gamma inducible Protein 10 (IP10), CXCL10 (gene 3627)
Briefly: BSK_hDFCGF_IP10: BioMAP Diversity Plus: hDFCGF Assay for Interferon-gamma inducible Protein 10 (IP10) Biomarker Activity (AID 2283053). The following applies: primary human foreskin fibroblasts; actives raise or lower the signal. Summed up:
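Primary human foreskin fibroblasts exposed to chemicals for 24 h. IP-10 measured by ELISA; changes fitted bidirectionally against DMSO baseline.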

Read-out in assay [6]: Urokinase-type plasminogen activator receptor (uPAR), PLAUR (gene 5329)
Briefly: BSK_CASM3C_uPAR: BioMAP Diversity Plus: CASM3C Assay for Urokinase-type plasminogen activator receptor (uPAR) Biomarker Activity (AID 2283054).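 Also: cell-surface uPAR protein level quantified by ELISA.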 To be noted: primary human coronary artery smooth muscle cells; actives raise or lower the signal.

Read-out in assay [7]: Vascular cell adhesion molecule 1 (VCAM1), VCAM1 (gene 7412)
Briefly: BSK_CASM3C_VCAM1: BioMAP Diversity Plus: CASM3C Assay for Vascular cell adhesion molecule 1 (VCAM1) Biomarker Activity (AID 2283055).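 Also: VCAM-1 protein level quantified by ELISA on the cells.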 To be noted: primary human coronary artery smooth muscle cells; actives raise or lower the signal.

Read-out in assay [8]: Collagen III, COL3A1 (gene 1281)
Put plainly: BSK_hDFCGF_CollagenIII: BioMAP Diversity Plus: hDFCGF Assay for Collagen III Biomarker Activity (AID 2283056). To be noted: primary human foreskin fibroblasts; actives raise or lower the signal. A digest of the protocol: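 Response relative to DMSO, fitted in both directions, reflects ELISA-measured collagen III in human primary skin fibroblasts 24 h after compound addition.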

Read-out in assay [9]: Epidermal growth factor receptor (EGFR), EGFR (gene 1956)
Briefly: BSK_hDFCGF_EGFR: BioMAP Diversity Plus: hDFCGF Assay for Epidermal growth factor receptor (EGFR) Biomarker Activity (AID 2283057). The following applies: primary human foreskin fibroblasts; actives raise or lower the signal. Summed up: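 Primary human foreskin fibroblasts (hDFCGF system), sampled 24 h after dosing; EGFR quantified by ELISA. Bidirectional fit relative to DMSO baseline; SRB total-protein staining in parallel cultures for cytotoxicity.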

Read-out in assay [10]: Interleukin-8 (IL8), CXCL8 (gene 3576)
Briefly: BSK_hDFCGF_IL8: BioMAP Diversity Plus: hDFCGF Assay for Interleukin-8 (IL8) Biomarker Activity (AID 2283058). To be noted: primary human foreskin fibroblasts; actives raise or lower the signal. A digest of the protocol: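 Fibroblast monolayers (human foreskin, hDFCGF) received test chemical for 24 h before ELISA detection of IL-8; either increases or decreases relative to DMSO count as activity.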

Read-out in assay [11]: Macrophage colony-stimulating factor (MCSF), CSF1 (gene 1435)
Put plainly: BSK_hDFCGF_MCSF: BioMAP Diversity Plus: hDFCGF Assay for Macrophage colony-stimulating factor (MCSF) Biomarker Activity (AID 2283060). To be noted: primary human foreskin fibroblasts; actives raise or lower the signal. Summed up: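 fibroblasts (human foreskin, primary), 24 h post-dose; M-CSF by ELISA; bidirectional fit, DMSO = baseline.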

Assay [12] in a line: BSK_hDFCGF_SRB: Viability Assessment in the BioMAP Diversity Plus: hDFCGF Assay (AID 2283061).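 Also: cells exposed to compound for 24 h before the read.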 To be noted: primary human foreskin fibroblasts. Summed up:
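SRB-based viability read on primary human skin fibroblasts at 24 h: TCA fixation, 0.1% dye, 560 nm. Gain or loss of signal is fitted against the DMSO negative control.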

Read-out in assay [13]: TIMP metallopeptidase inhibitor 1 (TIMP1), TIMP1 (gene 7076)
Briefly: BSK_hDFCGF_TIMP1: BioMAP Diversity Plus: hDFCGF Assay for TIMP metallopeptidase inhibitor 1 (TIMP1) Biomarker Activity (AID 2283062). To be noted: primary human foreskin fibroblasts; actives raise or lower the signal. A digest of the protocol: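 Bidirectional curve fitting against DMSO baseline yielded this endpoint, based on ELISA detection of TIMP-1 in primary human foreskin fibroblasts exposed to compound for 24 h.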

Read-out in assay [14]: Monokine induced gamma interferon (MIG), CXCL9 (gene 4283)
Briefly: BSK_hDFCGF_MIG: BioMAP Diversity Plus: hDFCGF Assay for Monokine induced gamma interferon (MIG) Biomarker Activity (AID 2283063). The following applies: primary human foreskin fibroblasts; actives raise or lower the signal. A digest of the protocol: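 Endpoint derived by bidirectional fitting relative to DMSO; MIG quantified via ELISA in primary human foreskin fibroblasts harvested 24 h after dosing.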

Read-out in assay [15]: Matrix Metallopeptidase 1 (MMP1), MMP1 (gene 4312)
Put plainly: BSK_hDFCGF_MMP1: BioMAP Diversity Plus: hDFCGF Assay for Matrix Metallopeptidase 1 (MMP1) Biomarker Activity (AID 2283064). To be noted: primary human foreskin fibroblasts; actives raise or lower the signal. Summed up:
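Primary human foreskin fibroblasts exposed to chemicals for 24 h; MMP1 measured by ELISA. Cytotoxicity tracked by SRB staining in parallel cultures; bidirectional fit relative to DMSO.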

Read-out in assay [16]: Vascular cell adhesion molecule 1 (VCAM1), VCAM1 (gene 7412)
Put plainly: BSK_hDFCGF_VCAM1: BioMAP Diversity Plus: hDFCGF Assay for Vascular cell adhesion molecule 1 (VCAM1) Biomarker Activity (AID 2283065).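 As to AC50: VCAM-1 protein level quantified by ELISA after 24 h chemical exposure.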 The following applies: primary human foreskin fibroblasts; actives raise or lower the signal. A digest of the protocol:
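Measured after 24 h chemical treatment of primary human skin fibroblasts, VCAM-1 was detected by ELISA and concentration-response analysed in both directions versus DMSO vehicle.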

Read-out in assay [17]: Plasminogen activator inhibitor-1 (PAI1), SERPINE1 (gene 5054)
Put plainly: BSK_hDFCGF_PAI1: BioMAP Diversity Plus: hDFCGF Assay for Plasminogen activator inhibitor-1 (PAI1) Biomarker Activity (AID 2283066). To be noted: primary human foreskin fibroblasts; actives raise or lower the signal. Summed up:
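Human foreskin fibroblast primary cells, 24 h chemical exposure; PAI-1 measured by ELISA. Bidirectional fitting relative to DMSO; parallel cultures stained with SRB for total protein to flag overt cytotoxicity.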

Read-out in assay [18]: Intercellular Adhesion Molecule 1 (ICAM1), ICAM1 (gene 3383)
Put plainly: BSK_KF3CT_ICAM1: BioMAP Diversity Plus: KF3CT Assay for Intercellular Adhesion Molecule 1 (ICAM1) Biomarker Activity (AID 2283067). The following applies: primary human keratinocytes with fibroblasts; actives raise or lower the signal. Summed up: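 Bidirectional curve fitting against a DMSO baseline was applied to ICAM-1 ELISA signal from primary human skin co-cultures harvested 24 h after treatment, with SRB staining of parallel wells for overt cytotoxicity.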

Read-out in assay [19]: Interferon-gamma inducible Protein 10 (IP10), CXCL10 (gene 3627)
Put plainly: BSK_KF3CT_IP10: BioMAP Diversity Plus: KF3CT Assay for Interferon-gamma inducible Protein 10 (IP10) Biomarker Activity (AID 2283068). The following applies: primary human keratinocytes with fibroblasts; actives raise or lower the signal. Summed up: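 Signal is secreted/surface IP-10 by ELISA in a human primary skin co-culture of keratinocytes and foreskin fibroblasts, taken 24 h post-dosing; DMSO served as negative control.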

Assay [20] in a line: BSK_hDFCGF_Proliferation: Cell Proliferation Assessment in the BioMAP Diversity Plus: hDFCGF Assay (AID 2283059).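 Also: curves fitted for both rise and fall of signal versus DMSO baseline.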 The following applies: primary human foreskin fibroblasts. Summed up:
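This proliferation readout used SRB total-protein staining of human foreskin fibroblasts […], normalized to DMSO with bidirectional curve fitting.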

As to `O=C(O)CCC(F)(C(F)(F)F)C(F)(F)F`, the concentration at half-maximal activity (AC50) in [1] was 17.9 µM (active); in assay [5], 1.93 µM (active); in [7], 0.25 µM (active); in [11], 5.95 µM (active); in assay [16], 7.04 µM (active). Further, the result in assay [1], in assay [2], in assay [3], in [4], in assay [5] and in assay [6] was inactive. The result in assay [7], in assay [8], in assay [9], in assay [10], in assay [11] and in [12] was inactive. In addition, the outcome in assay [13], in [14], in [15], in [16], in [17] and in assay [18] was inactive. In addition, in assay [19], the outcome was inactive.
Consider `O=S(=O)(c1ccc(Cl)cc1)c1ccc(Cl)cc1`, for which the result in [1], in [2], in assay [3], in assay [4], in assay [5] and in assay [6] was inactive. The outcome in assay [7], in assay [8], in [9], in assay [10], in assay [20] and in assay [11] was inactive. Also, the result in [12], in assay [13], in assay [14], in [15], in [17] and in [18] was inactive. The result in [19] was inactive. The AC50 in assay [16] is 5.32 µM (active).
Regarding `COC[C@H](C)N(C(=O)CCl)c1c(C)csc1C`, the outcome in assay [1], in [2], in [3], in assay [4], in assay [5] and in assay [6] was inactive. Moreover, the result in [7], in [8], in [9], in assay [10], in assay [20] and in [11] was inactive. Moreover, the result in assay [12], in assay [13], in assay [14], in assay [15], in assay [16] and in assay [17] was inactive. Moreover, the result in [18] and in [19] was inactive.
Consider `CC(C)(C)c1cc(O)ccc1O`, for which the result in [1], in assay [2] and in [6] was inactive. Besides, the AC50 in assay [3] is 14.7 µM (active); in assay [4], 11.2 µM (active); in assay [5], 4.87 µM (active); in assay [7], 23.7 µM (active); in assay [8], 5.6 µM (active); in assay [9] it was 5.78 µM (active). Moreover, the AC50 is 9.21 µM (active) in assay [10]; 0.472 µM (active) in assay [20]; 5.23 µM (active) in assay [11]; 4.07 µM (active) in assay [12]; 4.45 µM (active) in assay [13]; 4.42 µM (active) in [14]. Further, the AC50 is 6.21 µM (active) in [15]; 3.31 µM (active) in assay [16]; 5.24 µM (active) in [17]; 30.8 µM (active) in [18]; 30.1 µM (active) in assay [19].
In the case of `CCN1CCC2(CC1)COc1cc3c(cc12)N(C(=O)c1ccc(-c2ccc(-c4nnc(C)o4)cc2C)cc1)CC3`, the AC50 is 32.5 µM (active) in assay [1]; 24.4 µM (active) in assay [2]; 33.7 µM (active) in [3]; 9.35 µM (active) in assay [5]; 31.1 µM (active) in assay [6]; 27.6 µM (active) in assay [7]. In addition, the AC50 in assay [8] was 9.42 µM (active); in assay [10] it was 12.5 µM (active); in [20], 5.13 µM (active); in assay [11], 7.12 µM (active); in assay [12] it was 6.07 µM (active); in assay [13], 9.3 µM (active). Further, the AC50 was 11.2 µM (active) in assay [14]; 9.25 µM (active) in assay [15]; 7.34 µM (active) in assay [16]; 9.28 µM (active) in [17]; 28.6 µM (active) in assay [18]; 28.4 µM (active) in assay [19]. Besides, the result in assay [4] and in assay [9] was inactive.
